Test results from PubChem BioAssay AID1508600 (Functional Genomics Laboratory (NCATS/FGL), 2020).
Screen size: about 53,000 sequences; about 3,700 (7%) were called active.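 How the source made its calls: active means gene knockdowns whose robust z-score for IL-1 alpha signal is at least 2 or at most -2, so actives lie on both sides; inactive means the rest.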 The entries come from a sample that favours actives as a whole.

Test: Components of the Cytosolic LPS Sensing Pathway: Gene Identification via Genome-wide siRNA Screen;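 further: robust z of the log signal after scaling to non-targeting control siRNA wells of the plate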
Settings: RAW264.7 macrophages, IL-1a HTRF, actives lie on both sides, screened at 100 nM (by protocol), cells primed 5 h with Pam3CSK4 first
In short: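 Knockdown: 100 nM siRNA, 48h, RAW264.7. Stimulation: Pam3CSK4 5 h, then LipidA via TransIT-TKO 24 h. Output: supernatant IL-1a HTRF, negative-control-normalized, log robust z-score; viability by CellTiter-Glo.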

z-score, active:
GGCUCAAUAAUGUUUUCAATT against Smpd3 3.18
GGUGGUUAGAUCUUACGCUTT against Tmem184a 4.37
GGACUGCUUUUUUUACUCATT against Mta2 -2.07
GGGACCAGAGGAAACAGAATT against Tnfsf13b -2.21
GCAAGCCCUGGAAGAAUUATT against Nat8 2.26
GGAAGUGGCUUUUUAUCAGTT against Arhgap6 2.05
GGUCAAAGGGAAACAAGUUTT against Creb3l4 -2.02
GCUCCUGAACUAAUACAAGTT against Melk 5
GUUUUUCUGGGCAAUUUUATT against Olfr739 2.11
GGCCAAAAAAACAUACAAGTT against Zbtb21 4.91
GGUCACAGACAUUCCCGAATT against Atad2 -2.89
GGUUCCUUAAACAUUCAGATT against Tspan31 2.28
GGGAUCUGGAUGAGGUCAATT against Tcf7l1 3.02
GGCAUUUCAUAGAGAGAAUTT against LTO1 -2.21
CCGAUCUGAUAUAGUAGAATT against Stk31 2.18
GGUGAUGGUGUAAAAUACATT against Dab2 4.98
GGACGACGACUUUUUAAAATT against Pnmal1 2.18
CGUGGAAGACAUACAACCCTT against Tmem181a 3.03
GGAUGACCUCAUGCUUAUUTT against Prss37 -2.31
GCGGAAGUCGGAUUUUAUCTT against Kif1c 3.01
GCCAUAGAAGUAGAAGUAGTT against Rbmx2 -2.29
GGACAAAGUCACAGAGUCCTT against Slc26a5 -2.08

z-score, inactive:
CCGAGAACAGUUGAAGAAGTT against Srbd1 0.174
GGAAGAACAGAGGCAGAAGTT against Trpv3 -0.629
GGAAUUGUCUAACAGGCUGTT against Hoxd12 -0.025
CCUCAUUCAAGAAACCUCATT against Comtd1 -1.13
GGUGAACUGUAAUGGCUUCTT against Smyd2 -0.209
GCCAUCAAUGAUGUGCUCUTT against Zswim5 -0.186
GCAGAGUGACUUUGAAGCGTT against Klf10 0.844
GGUCUUUGUGUCCACCUACTT against Gpr162 0.669
GCAACGUGGUCUAUGAAUUTT against Disp2 -0.694
GCCGUCAGAUGACAACUAGTT against Lta 0.481
GGUUGGAUUCCUGAUAUUATT against Moxd2 -0.22
GGAUAUCGUCUGCUACCUGTT against Dgkb 0.945
GGUAUGUUUUAUCUUGACATT against Olfr851 0.269
GCAUAGUGACCAUGGAUAATT against Olfr807 0.95
GGAUGUUGUGGGAAAUGACTT against Plaat1 -0.27
GGAUUUAUUUAUGUCUUCCTT against Slc17a1 0.0643
GCAGAGACGUGAUUGAUCGTT against H2bc18 -1.17
GGAAGCAUGUGAGAGAAAATT against C130026I21Rik -1.03
GGAGGAAGAGAUUUUAAACTT against Rps8 0.158
GCUGUAAGGAGGAACUUCUTT against Btg1 -1.03
GCUGUGCAAGCAAUAUCUATT against Hnrnpm 0.423
GGAAAAGAAAGCAAAGAGATT against Dach1 -1.15
GCAUCUACCUUCUAUUACUTT against Gpsm1 0.533
GGUGAAAAGGUUGAUGUCATT against Spertl -0.368
CCUCUGCUUUGUUACUUCCTT against Olfr1431 -0.287
GCAUCACUGGAUUGUGGAUTT against Tm9sf2 0.188
GGGCUAGAGGAAAACGAAATT against Crot 1.64
GGGCUUGUUUGACUUUCAUTT against Btd 0.175
GGAAGGAGGGUAUGUGGUUTT against Lgals9 -0.346
GGGAUCCUUAAUAUUUUGATT against Dazap2 1.66
CCCACCUUCCGACUUGAAUTT against Col12a1 -1.12
GGUGACUGACAACCAGACATT against Dkkl1 -0.171
GGCCUACUUCCUACUCAAATT against Tbx10 -1.85
CCUGAUUGUCACUCCUUUUTT against Pde4b 0.753
GGAAAAGCCUACUUCAAAATT against Efcab7 0.9
GGCAAGUGAGGAAAAGAGGTT against Setd1a -0.741
CAGGAAAUUAGCGAUGUGGTT against Abl2 0.206
GGAGAUCUUGAGAUUGUAUTT against Ticrr 0.424
CGAGAGUGGGUGGGUUGAATT against Zfp950 0.628
GGAAAGAAAAACGUAGGCGTT against 4933402J07Rik -1.16
GGCCAGAGAAGAUUACUUUTT against Ajuba 1.03
GGUACUCUGUGGAUAUCCCTT against Rpl27 -0.224
GGUAUGCUCUCUGUUGACUTT against Olfr922 0.472
GCUCAGAAAUCGGCUCAGATT against Ssbp2 -1.66
GGCAGCUGCUGACUUGAUGTT against Gng2 0.133
GCCAAUAUUUGUUUUUGAGTT against Ranbp3l 0.0685
GCAACUUAAAGGCAUCUCCTT against Sntn 1.53
GGUGGACAAGACUAAAACATT against Podxl -0.253
GGACAGCUGUUUCAAUUCUTT against Il1rap -0.162
CCUCACGGCCUUAUAUCUCTT against Fmod -1.8
GGAGAACACUUUAAUGCUGTT against Ovch2 0.00992
GGUCCACUUAGUGGCUUAATT against Atp5pb -0.227
GGAGGGACUUACCACAAGGTT against Timeless 0.282
GGAUGUUUGGACAAUCUAUTT against Itga4 0.634
GGUCAGAAGAGAUGCCAAUTT against Hcar1 -0.494
GGAGAAGUCCAUACGGAUCTT against Gpr18 0.184
GGAAUGUAACUGAAAGACUTT against Myo1c 0.486
CGUUAAAUGGCAGUACAGATT against Qk 0.388
CCUUGGGACAAGCAUAUAUTT against Psg25 0.901
CCAAGAGAUGCUAGCUAAUTT against Platr28 -0.495
CCAUAGUUUUGGUUACCAATT against E330037G11Rik -0.213
GGAAUAUCCCAACAUCUGUTT against Upp1 -0.899
GGAGAAGCCAGGAGUUUACTT against Klk6 1.71
CGCCAAUUCAUCGUUGACUTT against Ccl3 0.773
CGUGCAAGCAGUGAUUUUGTT against Smpx -1.33
GCACUGGAAAAUUUCUAAUTT against Vmn2r7 -0.0531
GGCAAAGUACUACGUGCAGTT against Sh3bp5 -0.225
GGGUGAAAGCUGACUUUAATT against Rnh1 -1.57
GCUAGUGCGCAUGUUUCUCTT against Rasgrp2 0.621
CCAUGAGACAAGAUUUAGATT against Olfr818 -0.751
GGACCUGAAUAAGACUAUUTT against Lgmn -0.429
GCCAGAAGUGAAAAUCGAATT against Fkbp14 0.509
GCAGCCUUGUUUCAGUUCUTT against Fam43a 0.765
GGUCAUGAACCUCAUCAUCTT against Nckap1l -0.552
GGACCAUGUGAUAAUAUCGTT against Als2 -0.599
GCAUCACUGCCACAGUGCATT against Olfr159 -0.133
GCCAUAGGAGUGAUUGGAUTT against E130018O15Rik -1.66
GGCACUUAAGUAUUCUUCATT against Wac -0.412
GCAACAUUAGGAUUUAUAGTT against Gask1b 0.0376
GGGCUUAUGGAGUUGUAAATT against Avpi1 -0.633
GGACAUCGUGCUCUAUCUCTT against Nrarp -1.07
GCAAUUUUAGUUGGUGGAATT against Ddx24 -0.112
GGCUAAAGAGUCCUCGGUGTT against Serpina5 0.594
CGGUUGUCUUCCUCUUAGUTT against Fzd5 -0.52
CCAAGAAAGACAGUAACUATT against 4930432K21Rik -0.986
GGAAAUGAAGAGUGUUGAATT against Slc7a3 -0.4
